High-throughput results as filed in PubChem BioAssay.
N-glyco inh: N-linked glycosylation inhibition | D54 ERlucT glycosylation luciferase reporter, 24 h; percent of 100 nM tunicamycin response | reporter increase, % at 12.5 µM | 360,000 tested, 0.23% active | AID 588692;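 active = mean luciferase reporter signal, scaled so untreated is 0 and the glycosylation-blocking control 100, at or above a set limit in every replicate; inconclusive = mean reaches the limit but not every replicate does; inactive = mean below the limit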;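 also: luciferase carries N-glycosylation sites so blocking glycosylation raises the light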
PfHsp90 yeast 2: reduces growth (ATP signal) of yeast expressing P. falciparum Hsp90; S. cerevisiae expressing PfHsp90, BacTiter-Glo ATP, 48 h; yeast lacking PDR1 and PDR3 efflux regulators; inhibition, % at 9.4 µM; 310,000 tested, 0.32% active;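 active = every replicate shows inhibition above about 80%, whatever the replicate mean, limit read from the data; inconclusive = mean inhibition reaches the set limit but some replicate falls short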
Wnt act: activators of Wnt/beta-catenin signaling; Wnt/beta-catenin reporter cell assay, activator, plate reader; activation, % at 9.35 µM; 300,000 tested, 1.2% active; in the data active = activation above about 30%, passing the limit was not always enough; inconclusive = no clear call, values can overlap the other calls
esBAF inh: SWI/SNF esBAF complex inhibition | reporter increase, % at 12.5 µM | mouse ES cells, Bmi1-luciferase knock-in reporter, 24 h; 100% = twice the neutral-well signal | AID 602393 | 350,000 tested, 2% active; in the data active = activation above about 40%; inconclusive = no clear call, values can overlap the other calls;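 also: a rise in the Bmi1 reporter signal indicates esBAF inhibition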
MITF TRPM1 HTS: increases MITF-driven TRPM1 promoter luciferase signal | SK-MEL-5 TRPM1-promoter luciferase, 24 h; % of positive control, neutral wells = 0 | 300,000 tested, 0.75% active | activation, % at 12.5 µM;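 active = mean activation of at least 80% with every replicate also reaching 80%; inconclusive = mean reaches 80% but some replicate falls short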
Vif inh: blocks HIV Vif function; HEK293T cells, Vif self-association by quenched fluorescence, imaging, 24 h; 340,000 tested, 0.35% active; inhibition, % at 7.49 µM; in the data active = inhibition above about 50%, passing the limit was not always enough; inconclusive = no clear call, values can overlap the other calls; inactive = below about 31%
Of the large screens only hits and unclear results are named; the others gave an inactive call; ! = not confirmed by another sample. A selection: hits, their analogues and other compounds. The true share with any hit is near 3%.

O=C1CCN(Cc2ccccc2)CCN1CCSc1ccccc1	esBAF inh 61.2
O=c1sc(N2CCN(c3ccccc3F)CC2)nc2ccsc12	Wnt act 54, esBAF inh 69 (no result: MITF TRPM1 HTS)
CC(C)=CCc1c2c(c3occ(-c4ccc(O)cc4)c(=O)c3c1O)C=CC(C)(C)O2	none
Cc1ccccc1-c1cnc(C(O)c2ccccc2)[nH]1 (stereo not drawn)	esBAF inh 49.0 (no result: PfHsp90 yeast 2, MITF TRPM1 HTS)
O=C(CSc1ncn(-c2ccccc2)n1)Nc1nc2ccccc2s1	none (no result: Wnt act, esBAF inh)
COc1ccccc1N/C(N)=N/c1nc(C)cc(C)n1	none (no result: esBAF inh)
CCC(C)(C)n1nnnc1C(c1ccncc1)N1CCC(Cc2ccccc2)CC1 (stereo not drawn)	none
S=C(N=Nc1ccccc1)NNc1ccccc1	Wnt act 43.5, esBAF inh 63.3
COc1cccc(NC(=O)C(=S)NC2CCCCC2)c1	MITF TRPM1 HTS 84
C=CCn1c(O)c(N=Nc2ccccc2[N+](=O)[O-])c2ccccc21	esBAF inh 58 (no result: PfHsp90 yeast 2, MITF TRPM1 HTS)
COc1ccc(N2CC(C(=O)Nc3nnc(SCC(=O)NC(C)(C)C)s3)CC2=O)cc1 (stereo not drawn)	none (no result: esBAF inh)
O=[N+]([O-])c1ccc(Sc2cc[n+]([O-])c3ccccc23)c([N+](=O)[O-])c1	N-glyco inh 28.4
CCOc1ccc(NC(=O)CSc2nccn2C)cc1	esBAF inh inconclusive
O=C1NN(c2cccc(Br)c2)C(=O)/C1=C\c1ccc(N2CCOCC2)cc1	none (no result: Wnt act)
CC(Sc1ccc(Cl)cc1)C(=O)Nc1ccc2c(c1)OCO2 (stereo not drawn)	none
O=C(c1cc(COc2ccc(F)c(F)c2)on1)N1CCSCC1	esBAF inh 51.0
CC(C)C1C(=O)CC(c2ccccc2)NC1c1ccccc1 (stereo not drawn)	none (no result: MITF TRPM1 HTS)
O=C(N/N=C\c1ccco1)Nc1cccc(Cl)c1	Wnt act 48 (no result: esBAF inh)
CSc1nc2ccc3nc(NC(=O)c4ccccc4)sc3c2s1	esBAF inh 50
Cc1ccccc1CNC(=O)Cc1ccccc1[N+](=O)[O-]	esBAF inh 42 (no result: Vif inh)
Cc1ccc(-c2cc(-c3ccc(C)o3)nc(N)c2C#N)cc1	none (no result: Wnt act)
Cc1cccc(C(=O)NNC(=O)c2ccc(O)cc2)c1	none (no result: MITF TRPM1 HTS)
O=C(C[C@@H]1CC[C@@H]2[C@H](COC[C@@H](O)CN2C(=O)c2ccccc2F)O1)NCc1ccc(Cl)cc1	none (no result: N-glyco inh, PfHsp90 yeast 2, Wnt act, MITF TRPM1 HTS, Vif inh)
O=C(Nc1nnc(-c2ccccc2)s1)c1ccccc1O	esBAF inh 67
O=c1oc(-c2cccs2)nc2sc3c(c12)CCCC3	none (no result: Vif inh)
O=C1CC(c2cccs2)Sc2nc3ccccc3n21 (stereo not drawn)	none (no result: Wnt act, esBAF inh)
CCOc1ccc(-c2cn(-c3ccc(OC)cc3)c(SC)n2)cc1	esBAF inh 65, MITF TRPM1 HTS inconclusive (no result: Wnt act)
O=C1N=c2ccccc2=C1c1sc(Nc2cccc(O)c2)nc1O	esBAF inh 51 (no result: MITF TRPM1 HTS)
COc1ccccc1C(=O)Nc1ccc2nc(SCC(=O)N(C)C)sc2c1	none (no result: esBAF inh)
COc1cn(-c2ccccc2)nc1C(=O)Nc1ccc(C)cc1	esBAF inh inconclusive
CC(C)(C)c1ccc(/C=C/C(=O)N2CCOCC2)cc1	none (no result: esBAF inh)
CC1(C)C2CCC1(C)C(OC(=O)CNc1ccccc1)C2 (stereo not drawn)	none (no result: esBAF inh)
COc1ccc(Cl)cc1NC(=S)NCc1ccccn1	none (no result: esBAF inh)
CCn1c(COc2ccccc2OC)nnc1SCC#N	none (no result: MITF TRPM1 HTS)
COc1ccc(NC(=O)NC2CCCCCCC2)cc1	esBAF inh 53
O=C(NC(=S)Nc1ccc(NC(=O)c2cccs2)cc1)c1cc2ccccc2o1	none (no result: Wnt act, esBAF inh)
COc1ccc2cc3cc(C(=O)N4CC(C)CC(C)C4)oc3nc2c1 (stereo not drawn)	esBAF inh 58 (no result: Wnt act)
CC1CCCN(CCCNC(=O)CN2C(=O)CSc3ccc(S(=O)(=O)N4CCOCC4)cc32)C1 (stereo not drawn)	none
C/C(=N\OC(=O)c1ccccc1)c1cc(-c2ccc(Cl)cc2)no1	none (no result: PfHsp90 yeast 2, Wnt act)
CCCN1C[C@@H](C)[C@@H](OC)CN(C)C(=O)c2cc(NC(=O)c3ccno3)ccc2OC[C@H]1C	none (no result: N-glyco inh, PfHsp90 yeast 2, Wnt act, MITF TRPM1 HTS, Vif inh)
CCC(C)(C)n1nnnc1C(c1cccnc1)N1CCC(Cc2ccccc2)CC1 (stereo not drawn)	PfHsp90 yeast 2 83.2 (no result: esBAF inh)
COc1ccc(-c2cc(C(=O)Nc3cc(OC)cc(C(=O)Nc4cccc(C(F)(F)F)c4)c3)[nH]n2)cc1	esBAF inh 48.0!
Fc1ccc(N2CCN(c3cnc4ccccc4n3)CC2)cc1	Wnt act 42
CN(C(=O)COC(=O)c1cc2ccccc2oc1=O)C1CCCCC1	none
Clc1ccccc1NN=Cc1ccccn1	Wnt act 60 (no result: PfHsp90 yeast 2, esBAF inh, MITF TRPM1 HTS)
CN1CCN(NC(=O)CN2C(=O)/C(=C/c3ccccc3Cl)SC2=S)CC1	none
O=C(Nc1ccc(-c2ccc3nncn3n2)cc1)C1CCCC1	Wnt act 44
CCc1ccc(NC(=O)c2n[nH]c(=O)c3ccccc23)cc1	esBAF inh 59.7, MITF TRPM1 HTS 107.1
O=C(CSc1ccccn1)Nc1ccc2c(c1)CCC2	esBAF inh 77, MITF TRPM1 HTS 110 (no result: Wnt act)
O=c1c2ccsc2ncn1Cc1ccc(Cl)cc1	none
CCCc1cc(-c2ccc(O)c(OCC)c2)c(C#N)c(N)n1	none (no result: Vif inh)
O=C(Nc1ccc(F)cc1)Nc1ccc2c(c1)OCO2	esBAF inh 66, MITF TRPM1 HTS 104
CN(C)C(=O)c1cccc(-c2ccc3c(c2)[C@H]2[C@H](CCN2C(=O)c2ccccc2F)[C@@H](CO)N3)c1	none (no result: N-glyco inh, PfHsp90 yeast 2, Wnt act, MITF TRPM1 HTS, Vif inh)
Cc1nc2c(-c3ccccc3)c[nH]n2c(=O)c1Cc1ccccc1	esBAF inh 46.8
O=C(O)c1ccc(Nc2nc3c(s2)CCCC3)cc1	none (no result: esBAF inh)
O=C1C(=O)N(c2ccccc2)C(c2ccccc2[N+](=O)[O-])/C1=C(\O)c1ccccc1 (stereo not drawn)	none
COc1cc(/C=C/c2nc3ccccc3c(=O)[nH]2)ccc1O	none (no result: PfHsp90 yeast 2, MITF TRPM1 HTS, Vif inh)
CSCCC(NC(=O)c1ccco1)C(=O)NC1CCC(C)CC1 (stereo not drawn)	esBAF inh 62, MITF TRPM1 HTS 112
O=C1CCC(C(=O)N2CCCCO2)CN1CCc1ccccc1 (stereo not drawn)	esBAF inh 51
COC(=O)c1ccccc1NC(=O)Nc1cc(C(C)(C)C)on1	Wnt act inconclusive
COc1cccc(NC(=O)Nc2ccc3c(c2)nnn3C)c1	esBAF inh 48.4, MITF TRPM1 HTS 107.3
Cc1cc(NC(=O)CSc2nc3ccccc3c(=O)n2CCCC(=O)NCc2ccco2)n[nH]1	Vif inh 51.4 (no result: Wnt act, MITF TRPM1 HTS)
C(=C\c1nc(-c2ccccc2)no1)/c1ccccc1	none
CSc1nc2ccc(Cl)cc2[nH]1	none (no result: PfHsp90 yeast 2)
c1ccc(COc2ccc(-c3cc4nc(NCc5ccc6c(c5)OCO6)ccn4n3)cc2)cc1	none (no result: PfHsp90 yeast 2, MITF TRPM1 HTS)
Cc1ccc(-n2c(=O)c3c4c(sc3n(Cc3cc(=O)n5ccccc5n3)c2=O)CCC4)cc1C	none (no result: esBAF inh)
N#Cc1ccccc1OCCN1C(=O)c2ccccc2C1=O	esBAF inh 56.3 (no result: Wnt act)
